This is a sample that favours compounds with a hit; in the whole collection about 2.3% have one here.
Rtt109 HAT inh = C. albicans Rtt109 histone acetyltransferase inhibition. Q5AAJ8. purified Rtt109/Vps75, ThioGlo CoA-SH fluorescence, 4 h. inhibition, % at 34.9 µM. 330,000 compounds, 0.16% hits. AID 540336;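 active = inhibition of at least 50% in every replicate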
ERp5 block = blocks human ERp5 reductase activity on insulin | inhibition, % at 9.99 µM | Q15084 | 350,000 compounds, 0.05% hits | ERp5 insulin aggregation, absorbance 650 nm, 90 min;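 active = mean replicate inhibition above about 25%, with every replicate also reaching it, limit read from the data, passing the limit was not always enough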
Target sequence (Q15084 whole entry, looked up): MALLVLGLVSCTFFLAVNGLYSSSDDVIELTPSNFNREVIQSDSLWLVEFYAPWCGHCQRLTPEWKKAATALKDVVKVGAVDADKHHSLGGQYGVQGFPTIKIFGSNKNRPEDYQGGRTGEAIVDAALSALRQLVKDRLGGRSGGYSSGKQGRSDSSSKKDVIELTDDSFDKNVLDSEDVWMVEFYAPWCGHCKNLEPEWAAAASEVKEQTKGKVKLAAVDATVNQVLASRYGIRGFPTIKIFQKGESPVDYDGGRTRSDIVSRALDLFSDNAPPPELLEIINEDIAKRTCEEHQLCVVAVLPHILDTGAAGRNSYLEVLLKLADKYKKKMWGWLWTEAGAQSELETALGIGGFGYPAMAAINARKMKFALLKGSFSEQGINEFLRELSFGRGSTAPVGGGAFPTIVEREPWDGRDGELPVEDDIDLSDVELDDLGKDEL
PDI inh = inhibitors of human protein disulfide isomerase; P07237; PDI insulin aggregation turbidity, A650, 90 min; inhibition, % at 10 µM; 350,000 compounds, 0.052% hits; AID 588391;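 active = mean inhibition across replicates of 30% or more, whatever share of single replicates reach that level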
DENV2 CPE rescue = inhibitors of DENV2 cytopathic effect | DENV2-infected cells, cytopathic effect rescue, plate reader | CPE inhibition, % at 9.99 µM | 350,000 compounds, 1.7% hits | AID 651640; in the data active = CPE inhibition above about 20%, passing the limit was not always enough; tested in BHK-21 cells;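 also: 0% = median of neutral control wells and 100% = median of positive control wells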
SIRT5 block = sirtuin-5 (human) deacylase inhibition; Purified SirT5, succinyl-peptide AMC, trypsin-coupled fluorescence; inhibition, % at 15 µM; 330,000 compounds, 1.1% hits; in the data active = inhibition above about 15%
An asterisk follows results filed as active; x = not tested or not shown; ! = not active in a repeat.

SMILES	Rtt109 HAT inh	ERp5 block	PDI inh	DENV2 CPE rescue	SIRT5 block
O=C(NCC[C@H]1CC[C@@H](NC(=O)c2cccnc2)[C@H](CO)O1)Nc1ccc(F)cc1	x	-7.6	x	20.6*	4.3
CCOC(=O)[C@]12CCCC=C1N(Cc1ccc3c(c1)OCO3)C(=O)[C@H](CC(=O)NCCCCc1ccccc1)C2	x	-0.7	x	50.3*	-0.6
Cc1cc(C)nc(N/N=C/c2sccc2C)n1	-3.2	-0.2	-1.1	7.0	19.7*
C[C@H]1CCCCO[C@H](CN(C)C(=O)NC2CCCCC2)[C@@H](C)CN([C@@H](C)CO)C(=O)c2cc(NC(=O)Cc3ccccc3)ccc2O1	x	0.2	x	-4.2	-1.6
C/C=C/c1ccc2c(c1)O[C@H](CN(C)C(=O)Nc1cc(F)ccc1F)[C@H](C)CN([C@@H](C)CO)S2(=O)=O	x	3.1	x	2.3	5.7
CN1C(=O)c2cc(NC(=O)C3CC3)ccc2OC[C@H]2O[C@@H](CC(=O)NCc3cccc(F)c3)CC[C@@H]21	x	x	x	-1.4	x
O=C(C[C@H]1C[C@@H]2c3cc(NC(=O)NC4CCCC4)ccc3O[C@@H]2[C@@H](CO)O1)NCc1ccc(Cl)cc1	x	98.2*	x	3.5	-0.5
COCC(=O)N1C[C@H]2CON(C)[C@H]2C[C@H]1c1cccc(-c2ccc(C#N)cc2)c1	3.8	11.9	-1.9	-6.4	-1.2
COCC(=O)N1CC2(C1)[C@H](c1ccc(-c3cccc(C)c3)cc1)[C@H](CO)N2C(=O)C1CC1	x	-2.8	x	48.9*	1.1
COc1ccc(OC)c(C2=NOC(C(=O)Nc3c(C)n(C)n(-c4ccccc4)c3=O)C2)c1 (configuration not stated)	-20.5	-0.2	0.2	81.0*	7.4
O=C(c1ccc2c(c1)OCO2)N1CCC(Cc2ccccc2)CC1	1.3	-1.4	6.6	25.0*	-5.6
Cc1nc(NC(=O)c2ccccc2)sc1Cc1ccc2c(c1)OCO2	3.0	-2.4	-9.3	-1.4	-2.9
C[C@H](CO)N1C[C@H](C)[C@@H](CN(C)C(=O)NC2CCCCC2)Oc2ccc(NC(=O)CCC(F)(F)F)cc2CC1=O	x	0.9	x	31.9*	-2.0
C[C@H]1CN([C@@H](C)CO)C(=O)Cc2cc(NC(=O)NC3CCCCC3)ccc2O[C@@H]1CN(C)Cc1ccc(C(=O)Nc2ccccc2N)cc1	x	-5.0	x	32.4*	-2.6
O=C1C=C(c2cc(F)ccc2F)C[C@@H](c2ccc(Cl)cc2)C1	-5.5	0.0	5.0	0.9	-0.6
c1ccc(Nc2cccc(Nc3ccccc3)c2)cc1	-1.1	x	7.1	x	x
C[C@H]1CN([C@@H](C)CO)C(=O)Cc2cc(NC(=O)NC3CCCCC3)ccc2O[C@@H]1CN(C)CC1CC1	x	2.0	x	-6.3	1.9
O=C(C1CCOCC1)N1CC(=O)N2[C@H](C1)[C@@H](c1ccc(-c3ccccc3F)cc1)[C@@H]2CO	x	-5.5	x	23.0*	-3.5
COc1ccc(NC(=O)N2CCCCN3[C@H](CO)[C@@H](c4ccc(C5=CCCC5)cc4)[C@@H]3C2)cc1	x	1.5	x	11.8	4.5
CCCC(=O)Nc1ccc2c(c1)OC[C@@H](C)N(CCC(F)(F)F)C[C@@H](C)[C@@H](OC)CN(C)C2=O	x	-1.4	x	5.0	6.5
CCCN(C)C[C@H]1Oc2cc(C#CCC(C)C)ccc2S(=O)(=O)N([C@@H](C)CO)C[C@H]1C	x	0.0	x	-4.3	0.2
COCCNC(=O)c1ccc2c3n(nc2c1)-c1ccc(Cl)cc1CO3	-8.1	3.8	7.9	121.8*	x
COc1ccc2c3c([nH]c2c1)[C@H](CO)N(C(=O)C1CCOCC1)CC31CN(Cc2nccs2)C1	x	-2.6	x	14.5	1.0
COc1cccc(NC(=O)Nc2ccc3c(c2)C(=O)N(C)C[C@H](OC)[C@@H](C)CN(CC2CC2)[C@@H](C)CO3)c1	x	2.9	x	22.3*	0.5
COc1ccc(CNC(=O)O[C@@H]2C[C@H]3C(=O)N(c4ccccc4)C(=O)[C@H]3[C@@]3(CN(S(=O)(=O)c4ccc(C)cc4)C[C@H]3C)[C@@H]2O)cc1OC	x	0.6	3.2	-1.1	-0.5
SMILES	Rtt109 HAT inh	ERp5 block	PDI inh	DENV2 CPE rescue	SIRT5 block
C[C@@H]1CN([C@@H](C)CO)C(=O)c2cc(C3=CCCCC3)cnc2O[C@H]1CN(C)C(=O)Nc1cccc(F)c1	x	-6.5	-2.1	29.7*!	0.2
CCOC(=O)CSC1=C(C#N)C(c2sccc2C)C(C(C)=O)=C(C)N1 (configuration not stated)	5.4	-3.7	11.6	-0.3	34.2*
COc1ccc(NC(=O)N(C)C[C@@H]2OCCCC[C@@H](C)Oc3ccc(NC(=O)Nc4ccc(C(F)(F)F)cc4)cc3C(=O)N([C@@H](C)CO)C[C@@H]2C)cc1	x	-5.1	x	-6.9	15.7*
C[C@H](CO)N1C[C@H](C)[C@@H](CN(C)Cc2ccc(C(=O)Nc3ccccc3N)cc2)Oc2ccc(NC(=O)Cn3cnnn3)cc2C1=O	x	-2.1	x	-8.2	3.7
O=C(NCCCN1CCCC1=O)c1cc(-c2ccc(F)cc2)nc2ccccc12	-4.9	0.5	4.9	-0.1	x
C[C@@H]1CCCCO[C@H](CN(C)C(=O)Nc2ccc(C(F)(F)F)cc2)[C@@H](C)CN([C@@H](C)CO)C(=O)c2cc(NC(=O)C3CCCCC3)ccc2O1	x	2.0	x	21.8*	4.3
COc1cccc(-c2ccc([C@@H]3[C@@H](CO)N4CCCCN(S(=O)(=O)c5cn(C)cn5)C[C@H]34)cc2)c1	x	-2.9	x	73.1*	10.2
Cn1nnnc1SCC(=O)Nc1ccc(Oc2ccc(Cl)cc2)cc1	6.6	2.1	-4.2	-7.2	-9.9
Cc1ccc(CNc2nc(NC(C)C)nc3ccsc23)c(C)c1	x	1.6	-41.2	-8.7	20.8*
COc1ccc(NC(=O)C2C(c3ccc4c(c3)OCO4)=Nc3ccccc3N2C(C)=O)cc1 (configuration not stated)	x	0.2	x	27.0*	-0.1
C[C@@H]1CCCCO[C@@H](CN(C)S(=O)(=O)c2ccc(F)cc2)[C@H](C)CN([C@H](C)CO)C(=O)c2cc(NC(=O)Nc3ccc(C(F)(F)F)cc3)ccc2O1	x	-2.7	x	-4.4	15.4*
CN(C)CCN1CCN(C2CN(Cc3cn(Cc4cccc(Cl)c4)nn3)S(=O)(=O)C2)CC1 (configuration not stated)	x	-2.2	x	-4.2	19.1*
CS(=O)(=O)N1CCCCN2[C@H](CO)[C@H](c3ccc(C4=CCCC4)cc3)[C@@H]2C1	x	2.4	x	29.4*	5.8
C[C@@H]1CCCCO[C@@H](CN(C)Cc2ccc3c(c2)OCO3)[C@H](C)CN([C@@H](C)CO)C(=O)c2cc(NC(=O)NC3CCCCC3)ccc2O1	x	-3.4	x	44.5*	-2.4
CN(C)S(=O)(=O)n1cc(/C=C(\NC(=O)c2ccccc2)C(=O)N2CCCC2)c2ccccc21	73.7*	-6.6	-0.5	-4.3	1.6
COC(=O)[C@H]1[C@H](CO)[C@H]2Cn3c(ccc(-c4ccccc4F)c3=O)[C@H]2N1Cc1ccccc1	x	-4.7	x	-5.1	3.3
Cc1nc2cc(NC(=O)c3ccc([N+](=O)[O-])s3)ccc2s1	2.0	1.7	17.1	72.8*	1.1
